Measurements: PubChem BioAssay AID777 (Sanford-Burnham Center for Chemical Genomics, 2007)
Among all 96,000 compounds or so, about 19,000 (20%) were called active. Only a sample is shown. A number with no mark means an inactive call.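 How the source made its calls: active means blocking of liver enzyme CYP2C9 beyond about 50% at 5 µM (limit read from the data); inactive means the rest.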

These compounds were tested against Cytochrome P450 2C9 (Homo sapiens) (UniProt P11712) (assay: blockers of cytochrome P450 2C9 activity – biochemical, luminescence, ADME assay, primary screen (AID 777)). Conditions: CYP2C9 Supersomes, luciferin-H conversion, at 5 µM, hits give high values.
Sequence of Cytochrome P450 2C9 (Homo sapiens) (P11712 whole entry, looked up): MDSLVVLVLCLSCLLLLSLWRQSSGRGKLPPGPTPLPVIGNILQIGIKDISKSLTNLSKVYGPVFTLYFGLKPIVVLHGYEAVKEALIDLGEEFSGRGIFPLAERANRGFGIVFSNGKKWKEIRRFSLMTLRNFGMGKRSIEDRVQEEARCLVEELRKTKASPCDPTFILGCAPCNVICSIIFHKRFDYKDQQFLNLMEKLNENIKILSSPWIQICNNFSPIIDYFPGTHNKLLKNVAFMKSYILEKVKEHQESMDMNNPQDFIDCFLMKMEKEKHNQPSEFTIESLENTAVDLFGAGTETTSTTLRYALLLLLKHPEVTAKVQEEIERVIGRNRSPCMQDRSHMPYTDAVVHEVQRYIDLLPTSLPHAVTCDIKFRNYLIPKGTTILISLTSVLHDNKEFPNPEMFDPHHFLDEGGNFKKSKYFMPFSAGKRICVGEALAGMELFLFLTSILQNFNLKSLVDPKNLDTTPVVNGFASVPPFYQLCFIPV

Going from `CCCC(=O)N=c1sc2cccc(F)c2n1C` to `CCCc1ccc(-c2csc(NC(=O)Cc3cccs3)n2)cc1`, the inhibition rises from 14.7% to 42.2%.

First: CC1=Nn2c(nnc2-c2ccccc2)SC1
Second: CCOC(=O)c1nnn(-c2nonc2OC)c1-c1ccccc1
The inhibition of the first is lower: -4.9% for the first, 26.7% for the second.

Going from `CCn1c(=N)c(S(=O)(=O)c2ccc(F)cc2)cc2c(=O)n3ccccc3nc21` to `Cc1cccc2nc(CNc3ccc(F)cc3)cn12`, the inhibition rises from -0.6% to 38.8%.

Going from `O=C(Nc1nsc(-c2ccccc2)n1)c1ccncc1` to `O=C(NCc1ccco1)c1cc(-c2cccnc2)nc2ccc(Cl)cc12`, the inhibition falls from 45.7% to 17.9%.

First: CCC(=O)Nc1nc(OC)cc(OC)n1
Second: COc1ccc(C(=O)Nc2c(N)nc(SCC(=O)N3CCC(C)CC3)[nH]c2=O)cc1OC
The inhibition of the first is higher: 2.1% for the first, -5.6% for the second.

First: COc1ccc(-n2c(SCC(=O)Nc3sc4c(c3C#N)CCCC4)nnc2-c2ccc(O)cc2)cc1
Second: CCOc1ccc(-c2nnn(CC(=O)N3CCN(c4ccc(OC)cc4)CC3)n2)cc1OCC
The inhibition of the first is higher: 33.9% for the first, 1.7% for the second.

Compared with `N#Cc1ccsc1NC(=O)CN1CCCCC1`, `CC(=O)c1cc(-c2ccccc2)[nH]c1N1CCCC1` is higher in inhibition: -15.3% for the first, 12.9% for the second.

First: COc1ccc(NC2CC(=O)N(C)C2=O)cc1 (centres undefined)
Second: Cc1ccc(C)c(NC(=O)c2ccc(OC(=O)c3ccco3)cc2)c1
The inhibition of the first is higher: 1.8% for the first, -24% for the second.

First: Cc1c(Cl)c([N+](=O)[O-])nn1Cc1ccc(C(=O)N/N=C\c2cc(Cl)ccc2O)o1
Second: CCN1CCN(c2ccc([N+](=O)[O-])cc2C(=O)c2ccc(Cl)cc2)CC1
The inhibition of the first is higher: 41.2% for the first, -60.5% for the second.

First: O=C1c2ccccc2C(O)N1Cc1ccccc1 (centres undefined)
Second: Cc1ccc(CNC(=O)C2CCCN2C(=O)NCc2ccccc2)cc1 (centres undefined)
The inhibition of the first is higher: -2.8% for the first, -10% for the second.

Compared with `Cn1cccc1C(=O)NC(=O)COC(=O)Cc1coc2ccc3ccccc3c12`, `Cc1ccc(C(=O)NNC(=O)c2cc3cc4ccccc4nc3s2)cc1` is higher in inhibition: -91.7% for the first, 6.6% for the second.

Compared with `O=C(c1ccco1)N1CCN(C(=O)C2CCCN(S(=O)(=O)c3cccc4nsnc34)C2)CC1` (centres undefined), `O=C1CCc2cc(S(=O)(=O)N3CCC(C(=O)NCc4ccccc4Cl)CC3)ccc2N1` is higher in inhibition: 12.6% for the first, 24.7% for the second.

Compared with `COc1ccc(C(=O)Oc2cc(/C=N/NS(=O)(=O)c3ccc(C)cc3)ccc2OC)cc1`, `Cc1ccc(C(=O)N/C(=C/C=C/c2ccccc2)C(=O)NCc2ccco2)cc1` is higher in inhibition: 29.8% for the first, 36% for the second.

First: O=C(NCCCN1CCN(C2CCCCC2)CC1)Nc1ccccc1C(F)(F)F
Second: Cc1ccccc1NC(=O)NCc1ccco1
The inhibition of the first is higher: 0.7% for the first, -34.3% for the second.

Compared with `Cc1cc(NCc2ccco2)n2c(nc3ccccc32)c1C#N`, `Cc1cccc(Nc2ccccc2C(=O)NCc2ccco2)c1C` is higher in inhibition: 20.4% for the first, 27.2% for the second.

Compared with `O=C(COC(=O)CCc1c[nH]c(=O)[nH]1)Nc1ccccc1Cl`, `CCc1ccccc1N(CC(=O)NCCSCc1ccco1)S(C)(=O)=O` is higher in inhibition: -6% for the first, 25.8% for the second.

Compared with `O=C(O)C1CCCN1S(=O)(=O)c1ccc2c(c1)CCC2` (centres undefined), `Cc1ccc(-c2csc(NC(=O)Cc3cccs3)n2)cc1C` is higher in inhibition: -48.8% for the first, 26.9% for the second.

Compared with `CCc1nnc(NC(=O)c2nc3nccc(C)n3n2)s1`, `CCn1c(SCC(=O)Nc2nc(C)cs2)nnc1C(C)NC(=O)c1ccccc1` (centres undefined) is higher in inhibition: 1.9% for the first, 21.2% for the second.

Compared with `Cc1ccc(-c2csc(NC(=O)c3cccs3)n2)cc1`, `COc1cccc(-c2nnc(N(C)C(=O)c3ccno3)s2)c1` is lower in inhibition: 3.3% for the first, 2.4% for the second.

In the case of `COc1cc(OC)cc(C(=O)NCCSCc2ccco2)c1`, the inhibition is reported as -1.5%.

In the case of `CC(c1nnc(SCC(=O)Nc2sccc2C#N)n1-c1ccc(Cl)cc1)N(C)C` (centres undefined), the inhibition is reported as 50.8% (active).
For `O=C(NCc1ccccc1)[C@@H]1CSC2c3ccccc3C(=O)N21` (some centres undefined), the inhibition was 67.1% (active).
In the case of `COc1ccc(/C=C(/NC(=O)c2ccc(C)cc2)c2nc3ccccc3[nH]2)cc1OC`, the inhibition is reported as 69.5% (active).
For `Clc1cccc(-c2nc3nc4ccccc4nc3n2Cc2ccco2)c1`, the inhibition was 52.8% (active).
With `CSc1cccc(NC(=O)C2CCCN2S(=O)(=O)c2ccc3c(c2)CCC(=O)N3)c1` (centres undefined) the inhibition was 81.6% (active).
With `Cc1cccc(S(=O)(=O)CC(=O)Nc2nc(-c3ccccc3)cs2)c1` the inhibition was 91.4% (active).
For `O=C(CSC1=NCCS1)Nc1nc(-c2ccccc2)cs1`, the inhibition was 60.8% (active).
With `CS(=O)(=O)N(Cc1ccc(Cl)cc1)c1ccc(C(=O)NCCSCc2ccco2)cc1` the inhibition was 74.1% (active).
For `Cc1ccc(N(Cc2ccc(C(=O)Nc3ccccc3C(=O)NCc3ccco3)cc2)S(C)(=O)=O)cc1C`, the inhibition was 72% (active).
With `O=C(Nc1ccccc1)Nc1ccccc1C(=O)NCc1ccco1` the inhibition was 88.1% (active).
